Source: PubChem
HT1080 IDH1KD tx = kills HT-1080 cells with IDH1 knockdown; HT-1080 IDH1 knockdown viability, ATP luminescence, 48 h; Potency, µM (doses to about 46.1 µM), most hits filed as cytotoxic; actives 2% (n = 360,000); AID 686971
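Cytotoxicity counter-line: IDH1KD HT-1080, 48 h, CellTiter-Glo. Curves classed by r2, magnitude and activity.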
DT40 TDP1 no CPT = qHTS for Inhibitors of human tyrosyl-DNA phosphodiesterase 1 (TDP1): qHTS in cells in absence of CPT; AID 686978, 2013; Potency, µM (titrated, usually from 46.2 µM), actives largely listed as inhibitors; actives 15% (n = 420,000); DT40 Tdp1-/- hTDP1 cells, no CPT, ATP luminescence, 48 h; further: nearly all actives have a fitted effect of over 55% in size
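Camptothecin absent (DMSO only). Human TDP1-complemented DT40 knockout cells, 400 cells/well, 37 °C for minimum 48 hr; ATP measured via CellTiter-Glo, 30 min dark incubation, luminescence.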
TDP1 cell CPT = growth inhibition of DT40 Tdp1-/-;hTDP1 cells with camptothecin (screen for TDP1 inhibitors). chicken DT40 Tdp1-/-;hTDP1 cells + 20 nM CPT, ATP luminescence, 48 h. Potency, µM (doses to about 46.2 µM), actives largely listed as inhibitors. actives 12% (n = 420,000); further: nearly all actives have a fitted effect of over 55% in size
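Chicken DT40 Tdp1-/- cells stably complemented with human TDP1 were seeded at 400 cells/well in medium containing 20 nM camptothecin, exposed to pin-transferred compounds, and grown at 37 °C for at least 48 hr. Viability was read as ATP luminescence.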
HT1080NT lethal = kills 2HG-producing HT-1080-NT fibrosarcoma cells | HT-1080-NT fibrosarcoma viability, CellTiter-Glo ATP luminescence, 48 h | Potency, µM (titrated, usually from 46.1 µM), usual class: cytotoxic | actives 1.6% (n = 360,000);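 further: NT is the 2HG producing partner of a matched IDH1 knockdown line; nearly all actives have a fitted effect of over 55% in size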
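750 cells/well, RPMI + 5% FBS; 2 h settle, compound pin-transfer, 48 h at 37 degrees C. CellTiter-Glo 10 min RT, luminescence. Normalized to DMSO and media-only wells.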
uPA generation = inhibitors of cell surface uPA generation; cell surface uPA generation assay, qHTS; actives 0.31% (n = 330,000); Potency, µM (titrated, usually from 38.3 µM), usual class: inhibitors; active means well fitted inhibition curve with a large enough effect; inconclusive means small, poorly fitted or top-dose-only effect; inactive means no such curve, though single readings can be large or run the other way; tested in mouse RAW 264.7 cells; further: nearly all actives have a fitted effect of over 55% in size
IL-1B inflam inh = inflammasome signaling inhibition, IL-1 beta readout; THP-1 LPS/ATP IL-1B secretion, AlphaLISA, 16 h; active compounds read low; activity change, % at 57.5 µM; actives 4.7% (n = 360,000); in the data active means activity change below about -50%; inconclusive means mostly about -30% to -49%
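Secreted IL-1B measured by AlphaLISA bead assay after 16 h compound exposure of THP-1 cells; compounds (final up to 57.5 uM) added 1 h before LPS (250 ng/mL) and ATP (1.25 mM) stimulation; lower signal means less secretion.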
Numbers stand for hits; n = inactive; u = inconclusive; x = not tested or not shown; [ ] = dose if it differs, or a comment. Only some compounds are listed: those with a hit (about 19% of all), similar ones and a draw of the others. Unless noted, the call rests on the fitted dose curve; in most records, active means well fitted curve in the direction sought with a large enough effect; inconclusive means small, poorly fitted or top-dose-only effect, or another doubt; inactive means no such curve, though single readings can be large; an effect the other way counts as inactive or inconclusive.

SMILES	HT1080 IDH1KD tx	DT40 TDP1 no CPT	TDP1 cell CPT	HT1080NT lethal	uPA generation	IL-1B inflam inh
CCCCN(C)C(=O)c1nc2ccccn2c1CN1CCN(c2ncccn2)CC1	n	n	n	n	n	n
CCc1ccc(NS(=O)(=O)c2cc3c(cc2C)n(C)c(=O)c(=O)n3C)cc1	n	13µM	15µM	n	n	n
Cc1ccc2cc(CCNC(=O)c3ccc(S(=O)(=O)N4CCCCC4)cc3)c(=O)[nH]c2c1	n	23.1µM	u	n	n	n
N#C/C(=C\c1ccccc1)C(=O)NNS(=O)(=O)c1ccc(Br)cc1	n	n	n	n	n	n
O=C(Nc1ccccc1)C(=O)Nc1ccc2c(c1)N(C(=O)C1CC1)CCC2	u	23µM	21µM	u	n	n
Cc1cc(C)c2c(=O)c3c(oc2c1)C(=O)N(Cc1ccc(F)cc1)C3c1cccc(O)c1 (stereo not given)	x	12µM	23µM	x	x	x
COc1ccc(-c2csc(N(CC3CCCO3)C(=O)c3cccs3)n2)cc1 (stereo not given)	n	u	11.6µM	n	n	n
COc1cc(OC)c(OC)cc1CNCc1ccc2c(c1)OCO2	n	u	n	n	n	n
COc1ccc(C(N)c2csc(Nc3ncccn3)n2)cc1 (stereo not given)	n	u	u	n	x	n
CCOc1cc(NC(=S)NCCCN2CCOCC2)c(OCC)cc1NC(=O)C1CCCCC1	n	n	n	n	n	n
O=C(NCC1CCN(Cc2cccc(Cl)c2)CC1)Nc1cc(Cl)ccc1Cl	x	13µM	23µM	x	x	x
C/C(=N\NC(=S)Nc1cccc(C)c1)c1ccccc1	n	1.12µM	2.82µM	n	n	n
O=C(COc1ccc(NC(=O)c2cccs2)cc1)c1ccc(F)cc1	n	n	n	n	u	n
COc1ccc(-c2nnc(SCc3nc4ccccc4s3)n2C(C)C)cc1	n	21µM	u	n	n	n
COc1ccc(NC(=O)CSc2nc3sc4c(c3c(=O)n2-c2ccc(OC)cc2)CCN(C)C4)cc1	n	u	n	n	n	n
Cc1ccccc1CNC(=O)CCn1nc(C)c2c(C)n(-c3ccccc3)nc2c1=O	n	n	n	n	n	n
COc1ccc(C2N(Cc3ccccc3)CC(=O)N2/N=C(\C)c2ccccc2)cc1 (stereo not given)	n	n	n	n	n	n
c1ccc(CNc2ncnc3sccc23)cc1	u	7.3µM	8.2µM	u	n	n
Cc1cccc(-c2cc3nc4c(c(NCc5ccco5)n3n2)CCCC4)c1	u	u	u	u	n	-97.6
CC1CCc2cc(F)ccc2N1S(=O)(=O)c1ccc(Cl)nc1 (stereo not given)	u	u	15µM	n	n	n
COC(=O)c1c(NC(=O)CCS(=O)(=O)c2ccccc2)sc2c1CCN(C)C2	n	3.7µM	5.8µM	n	u	u
Cc1ccc2c(c1Br)/C(=N/N1C(=O)c3ccccc3C1=O)C(=O)N2	n	23µM	21µM	n	n	n
Oc1cccc(Nc2nc(-c3ccccc3Cl)nc3ccccc23)c1	u	13µM	16.4µM	u	n	u
CCCNC(=S)Nc1ccc(Oc2ccccc2)cc1	14µM	16µM	u	16µM	x	n
CN(C)c1ccc(S(=O)(=O)N2CCCCC2)cc1NC(=O)C1CSC2(C)CCC(=O)N12 (stereo not given)	n	26µM	n	n	n	n
SMILES	HT1080 IDH1KD tx	DT40 TDP1 no CPT	TDP1 cell CPT	HT1080NT lethal	uPA generation	IL-1B inflam inh
CCO[C@@H]1OC(C(=O)N2CCN(Cc3ccc4c(c3)OCO4)CC2)=C[C@H](c2ccc(C(F)(F)F)cc2)[C@H]1CCCO	u	20.6µM	16.4µM	u	n	-60.1
CC1(OC(=O)CCc2ccccc2)C(=O)C=C2C=C(c3ccc(C#N)cc3)N(C(CO)CO)C=C2C1=O (stereo not given)	n	n	n	n	n	n
COc1cccc(-c2cc(C(=O)NCc3ccccc3)[nH]n2)c1	x	n	n	x	x	x
CCOc1ccc(-c2nnc(NC(=O)c3ccc(OCC(C)C)c(OC)c3)o2)cc1	n	6.5µM	5.8µM	n	n	n
COC(=O)[C@]12CCCCC=C1N(Cc1ccc(Cl)cc1Cl)C(=O)[C@H](CC(=O)N1CCC(c3ccccc3)CC1)C2	n	u	u	n	x	n
F[B-](F)(F)c1cc2ccccc2s1	n	n	n	n	n	-70.2
CCOc1ccc(CN(CCc2ccc3c(c2)OCO3)Cc2cc(OC)c(OC)cc2OC)cc1	x	14.6µM	u	x	x	x
Cn1c(=O)cc(C(=O)N/N=C/c2ccc(F)cc2)[nH]c1=O	n	n	n	n	n	n
CC(=O)NC(Cc1ccc(F)cc1)C(=O)NC1CCN(C(=O)NCc2ccccc2)CC1 (stereo not given)	n	n	n	n	n	n
CCc1ccc(OCC(=O)NNCC(=O)Nc2ccc(OC)cc2)cc1	n	u	n	n	n	n
CN(C)c1cccc(C(=O)Nc2cccc(S(=O)(=O)NC3=NCCC3)c2)c1	n	n	n	n	n	n
CC(=O)Nc1cccc(-c2cnc(N)c(C(=O)c3cccnc3)n2)c1	n	10µM	8.2µM	n	u	-99
O=C(Nc1ccc(F)cc1)C1CCN(c2ncnc3c2nc2n3CCCCC2)CC1	n	18µM	u	n	n	n
O=C(CNCc1ccco1)Nc1ccc(Oc2ccccc2)cc1	n	n	n	n	n	n
O=C(COC(=O)c1cccc(C(=O)OCC(=O)c2ccc(Br)cc2)n1)c1ccc(Br)cc1	n	u	16µM	n	n	n
CC1CCCCC12NC(=O)N(CC(=O)NCCc1c[nH]c3ccccc13)C2=O (stereo not given)	n	n	n	n	n	n
COc1cc2oc(=O)c(CC(=O)N3CCCCC3)c(C)c2cc1OC	x	n	n	x	x	x
O=C(CN1C(=O)NC(CCc2ccccc2)C1=O)Nc1ccc(F)c(F)c1F (stereo not given)	n	u	26µM	n	n	n
CN(C)CCNC(=O)c1cc2c(s1)-c1ccc(Cl)cc1SC2	u	8.2µM	2.59µM	u	n	n
O=C([C@H]1O[C@@H](n2ccc(=O)[nH]c2=O)[C@H](O)[C@@H]1O)N1CCSC1	n	n	n	u	x	n
C[C@H]1CN([C@@H](C)CO)C(=O)c2cc(Br)cnc2O[C@@H]1CN(C)S(C)(=O)=O	n	u	n	n	x	n
CSc1nc(SCc2ccccc2)[nH]c(=O)n1	n	u	n	n	x	n
Cc1ccc(NC(=O)CN2C(=O)c3ccccc3S2(=O)=O)cc1C	n	n	n	n	n	n
CC(=O)Oc1ccc(N(C(C)=O)S(=O)(=O)c2cccs2)c2ccccc12	18µM	u	12µM	u	u	n
